# Screening data deposited in PubChem by several laboratories.
# Rows were chosen to be rich in hits. Some 1.8% of all compounds tested hit in one or more screens of this group.
# Myeloid diff MLP: compounds promoting myeloid differentiation | ER-HoxA9 myeloid progenitors, lysozyme-GFP differentiation, flow cytometry | calls only at 10 µM | 1% of 360,000 active | AID 624256;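 active = normalized GFP-positive differentiation at or above the plate's own cutoff, the solvent-only control mean plus 3 SD; inconclusive = no clear call, values can overlap the other calls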;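 note: cells exposed to compound for four days before flow analysis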
# Exocytosis inh: lytic granule exocytosis inhibition; 0.66% of 360,000 active; TALL-104 LAMP-1 surface exposure, flow cytometry; cells stimulated with thapsigargin and PMA; AID 651702; inhibition, % at 10 µM;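 active = inhibition above about 55%, limit read from the data; inconclusive = no clear call, values can overlap the other calls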
# GC-B act: GC-B (human) receptor activation. P20594. HEK293-GC-B cells, CNP EC30, cGMP TR-FRET; 0% at EC30 CNP, 100% saturating CNP. activation, % at 10 µM. 0.11% of 370,000 active;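 active = activation at 10 µM reaching about 35% in either raw or pattern-adjusted values, limit read from the data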
# GC-A act: GC-A (human) enzyme activation | 0.14% of 370,000 active | HEK293 GC-A cells, cGMP TR-FRET, EC30 ANP; 0% at EC30 ANP, 100% saturating ANP | activation, % at 10 µM; in the data active = activation above about 40%
# Myeloid diff CP1: promotes myeloid progenitor differentiation. shares compounds with Myeloid diff MLP. ER-HoxA9 myeloid progenitors, GFP/Mac1 double-positive flow. calls only. 2% of 2,300 active;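 active = share of green or green-and-red cells above 9 and 9% in run 1 or 4 and 3% in run 2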
# GFP autofluor: flagged as fluorescent in myeloid differentiation counter-screen. ER-HoxA9 myeloid progenitors, no estrogen, GFP autofluorescence flow cytometry; vehicle wells 0%, positive control 100%. AID 651707. 7.4% of 2,300 active. shares compounds with Myeloid diff MLP. fluorescence response, % (no concentration beside the values);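 active = over 5% cells positive for green fluorescent reporter, or over 2% positive for both it and APC stain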;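 note: range taken on the double positive population between DMSO and positive control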
# * hit, by the source's call; i = inactive; ? = inconclusive; nt = no result shown; + = active, no number; ! = a repeat was not active.
SMILES,Myeloid diff MLP,Exocytosis inh,GC-B act,GC-A act,Myeloid diff CP1,GFP autofluor
CN(C)CCCN(C(=O)c1nc2ccccc2s1)c1nc2ccc(F)cc2s1,i,-2,4,5,nt,nt
COc1ccccc1-n1c(CNc2ccc(F)cc2)nnc1SCC(=O)Nc1cc(C)on1,i,-1,-1,-6,i,0
Cc1ccc(N(C)c2nc(N)nc(N)c2N=O)cc1,nt,nt,-3,15,nt,nt
O=C(Cc1ccccc1)Nc1nnc(-c2cccnc2)s1,nt,nt,-8,2,nt,nt
Cc1cccc(NC(=S)NC(NC(=O)OCc2ccccc2)C(Cl)(Cl)Cl)c1 (stereo not given),i,-4,3,5,i,0
CCOC(=O)c1ccccc1NC(=O)Cn1cnc2c(cnn2-c2ccccc2)c1=O,i,-1,-5,5,i,0
Cn1c(NCc2cccnc2)nc2cc(-c3cccc(C(=O)NCCO)c3)sc2c1=O,+,1,-1,3,i,1
COc1ccc(C2=Nc3ccccc3N(C(=O)c3ccc(C(F)(F)F)cc3)C2C(=O)Nc2c(C)cccc2C)cc1 (stereo not given),i,-5,-2,-4,i,0
CC1NC(=O)c2ccccc2-n2c1nc1ccc(F)cc1c2=O (stereo not given),i,-1,1,3,nt,nt
COC(=O)C(C)Sc1nnc2n(-c3cccc(C)c3)c(=O)c3c4c(sc3n12)CCCC4 (stereo not given),i,1,4,11,i,0
COP(=O)(CC(=O)OC(C)(C)C)C(CC(C)C)NC(=O)OCc1ccccc1 (stereo not given),nt,nt,-2,-6,nt,nt
CC(C)[C@H](NC(=O)CC1CCCC1)C(=O)N1CCC[C@H]1C(=O)NCCc1ccccc1Cl,nt,nt,8,2,nt,nt
Cc1cc(=O)c2c([nH]1)c(C)cc1[nH]c(C)c(C)c12,i,-2,3,-2,i,0
CCCC(=O)Nc1ccc2c(c1)C(=O)N(C)[C@H]1CC[C@@H](CC(=O)OC)O[C@@H]1CO2,nt,nt,-4,1,nt,nt
C=CCN(Cc1ccc(OC)cc1OC)C(C#Cc1ccccc1)c1ccccc1 (stereo not given),nt,nt,-3,-2,nt,nt
CC1CCCCC1NC(=O)C(=O)NCC1CCCO1 (stereo not given),i,-1,0,0,i,0
CC1(C)OC(=O)C2=C(CC(CCc3ccccc3)OC2CCc2ccccc2)O1 (stereo not given),nt,nt,6,4,nt,nt
Cc1ccc(C(=O)CSc2nnc(-c3cccnc3)n2N)cc1,i,0,14,9,i,0
COc1ccccc1NS(=O)(=O)c1cc(NC(=O)Cc2n[nH]c(=O)c3ccccc23)ccc1Cl,i,1,0,-7,i,0
COc1ccccc1NC(=O)Nc1c(C)n(C)n(-c2ccccc2)c1=O,i,1,6,0,i,0
CCOc1ccccc1-n1c(SCC(N)=O)nnc1-c1ccccc1,i,-3,-1,-8,i,1
CCN=C1S/C(=C\c2ccc(N3CCOCC3)cc2C)C(=O)N1CC,i,-8,-4,-4,nt,nt
COC(=O)[C@]12C[C@H](CC(=O)NCc3ccc(C)o3)C(=O)N(CCc3ccc(OC)c(OC)c3)C1=C[C@H](COCc1ccccc1)O[C@@H]2C,nt,nt,2,3,nt,nt
Cc1c(C(=O)N2CCN(c3ccccc3)CC2)sc2ncnc(N3CCN(c4ccccn4)CC3)c12,+,-21,4,-2,i,0
C[C@H]1[C@@H](OC(=O)NCc2ccc(C(F)(F)F)cc2)CC[C@@]23CCCN2C(=O)CCC[C@@H]13,nt,nt,-2,-3,nt,nt
SMILES,Myeloid diff MLP,Exocytosis inh,GC-B act,GC-A act,Myeloid diff CP1,GFP autofluor
COc1ccccc1NC(=O)c1c(NC(=O)c2ccco2)sc2c1CCC2,+,1,-4,-2,i,1
CC(C)COC(=O)c1ccc2c(c1O)C(=O)c1ccccc1C2=O,i,-1,0,20,i,6.1*
O=C(Cn1c(=O)cnc2ccccc21)Nc1ccccc1N1CCOCC1,i,-11,3,-3,nt,nt
CCCCCCCCN1C(=O)[C@@H](CC(=O)N2CCC(c3ccccc3)CC2)C[C@@]2(C(=O)OC)C1=C[C@H](C(C)C)O[C@@H]2C1CC1,nt,nt,1,2,nt,nt
CC(C)(C)OC(=O)N[C@@H](Cc1ccccc1)C(=O)N1CCC(C(=O)O)CC1,i,2,6,7,i,0
COc1cc(C)c(CN2CCCCC2CO)cc1C (stereo not given),+,5,1,0,i,0
CCCCn1nc(NC(=O)CCC)c2cc3cc(OC)ccc3nc21,i,-8,5,14,i,0
CC1CCN(c2ccc(C(=O)O)cc2NS(=O)(=O)c2ccccc2)CC1,nt,nt,3,3,nt,nt
O=C(C1CCCN(S(=O)(=O)c2ccc([N+](=O)[O-])cc2)C1)N1CCN(Cc2ccccc2)CC1 (stereo not given),nt,nt,-7,1,nt,nt
O=[N+]([O-])c1ccc(O)c(P(=O)(c2ccccc2)c2ccccc2)c1,i,10,3,3,nt,nt
O=C(COC(=O)c1cccs1)NCc1ccc2c(c1)OCO2,+,-4,0,0,i,0
CCOc1ccc(N(Cc2ccc(OC)cc2)C(=O)c2ccco2)cc1,i,28,-2,0,nt,nt
O=C(N[C@@H]1C[C@@H]2O[C@@H](CO)CC[C@@H]2O[C@@H]1CCc1ccc(-c2ccccc2)cc1)c1cnccn1,nt,nt,-4,4,nt,nt
COc1cc2c(c(OC)c1)[C@H](/C=C/c1ccccc1)[C@@H]([C@H](O)CO)OC2,nt,nt,0,-1,nt,nt
CCn1c(COc2ccccc2)nnc1SCC(=O)C(C)(C)C,+,1,3,1,i,0
C=CCNC(=S)N(C)[C@H]1C[C@H]2c3[nH]c4c(-c5ccccc5)cccc4c3CCN2C(=O)[C@H]1[C@H](C)O,nt,nt,-9,-12,nt,nt
O=C(C(=Cc1ccc(O)cc1)c1ccccc1)c1ccccc1,i,40,-11,-8,nt,nt
CSCC[C@H](NC(=O)C1CCN(S(=O)(=O)c2ccc(C)cc2)CC1)C(=O)NCc1ccco1,+,-2,1,0,i,1
C[C@H]1[C@@H](OC(=O)NCc2cccnc2)CC[C@@]23CCCN2C(=O)CCC[C@@H]13,nt,nt,-5,0,nt,nt
CCOC(=O)c1c(N)sc2c1CCC(C)C2 (stereo not given),+,-2,-2,3,i,1
CCOC(=O)N1CCN(C(=O)C2CCN(S(=O)(=O)N3CCCC3)CC2)CC1,+,0,-2,-1,i,0
CCOCCCNC(=O)Cc1c(C(=O)O)[nH]c2ccc(Cl)cc12,i,-3,-2,8,i,0
CC(=O)Nc1cc(-c2ccc(CO)cc2)cn2c(-c3ccc(F)c(Cl)c3)cnc12,+,9,7,4,i,3
C[C@H]1CN([C@@H](C)CO)C(=O)CCCn2nncc2CO[C@H]1CN(C)S(=O)(=O)c1ccc2c(c1)OCCCO2,i,-3,0,-1,i,0
